From PubChem BioAssay AID588511 (Johns Hopkins Ion Channel Center, 2011) come the findings set out here.

Structures are written as SMILES. In all, about 310,000 compounds went through this assay and about 3,600 (1.2%) were called active.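 Rule for the calls: active = ratio plate-corrected score three or more library SD toward inhibition, starting fluorescence score within five deviations; inactive = the rest.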 The sample as a whole holds a higher share of actives than the screen did.

For the experiment, the target named is Anoctamin-1 (Mus musculus) (UniProt Q8BHY3). The experiment in a line: TMEM16A chloride channel inhibitors, primary screen, cell-based, HTS (AID 588511).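 For normalized B-score (activity score, 25-100; higher = stronger inhibition): score derived from kinetic fluorescence span divided by baseline fluorescence per well.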 The conditions noted are these: HEK293 TMEM16A/YFP iodide influx fluorescence, ionomycin; at 10 µM.
Sequence of Anoctamin-1 (Mus musculus) (Q8BHY3 whole entry, looked up): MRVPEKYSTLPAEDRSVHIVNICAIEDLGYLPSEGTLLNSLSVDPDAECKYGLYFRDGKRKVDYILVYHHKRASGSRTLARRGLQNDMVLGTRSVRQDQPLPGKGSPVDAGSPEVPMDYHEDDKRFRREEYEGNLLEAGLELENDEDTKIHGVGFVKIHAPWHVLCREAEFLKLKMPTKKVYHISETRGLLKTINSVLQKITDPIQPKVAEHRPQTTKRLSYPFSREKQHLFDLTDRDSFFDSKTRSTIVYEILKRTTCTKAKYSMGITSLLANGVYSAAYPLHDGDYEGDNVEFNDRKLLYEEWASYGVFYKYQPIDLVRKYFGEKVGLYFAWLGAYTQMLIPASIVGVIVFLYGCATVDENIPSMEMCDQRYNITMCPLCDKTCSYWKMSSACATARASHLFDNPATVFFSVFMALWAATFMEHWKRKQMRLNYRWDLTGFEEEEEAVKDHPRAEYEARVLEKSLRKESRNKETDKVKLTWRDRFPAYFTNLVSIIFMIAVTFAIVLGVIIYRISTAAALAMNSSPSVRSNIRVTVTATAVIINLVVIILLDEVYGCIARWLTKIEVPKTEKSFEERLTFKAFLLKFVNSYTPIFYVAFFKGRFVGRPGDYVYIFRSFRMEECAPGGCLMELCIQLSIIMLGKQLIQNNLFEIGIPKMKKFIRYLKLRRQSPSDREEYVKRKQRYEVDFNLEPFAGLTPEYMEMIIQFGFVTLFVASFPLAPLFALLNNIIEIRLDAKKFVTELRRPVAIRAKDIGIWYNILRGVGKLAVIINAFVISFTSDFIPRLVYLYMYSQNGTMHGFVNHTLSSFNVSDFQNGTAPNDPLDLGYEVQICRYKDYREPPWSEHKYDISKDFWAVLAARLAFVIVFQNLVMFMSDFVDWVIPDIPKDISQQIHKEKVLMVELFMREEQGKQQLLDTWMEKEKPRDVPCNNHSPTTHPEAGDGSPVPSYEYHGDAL
For `COc1cc(NC(=O)C2=CC(c3ccco3)=NS(=O)(=O)N2C)cc(OC)c1OC`, the normalized B-score (activity score, 25-100; higher = stronger inhibition) result was “inactive”. For the compound `O=c1[nH]c(SCc2ccccc2)nnc1-c1ccccc1`, the normalized B-score (activity score, 25-100; higher = stronger inhibition) entry was “inactive”.

Regarding `Cc1cc(C=O)c(C)n1-c1ccc(NC2CCCCC2)c([N+](=O)[O-])c1`, the normalized B-score (activity score, 25-100; higher = stronger inhibition) is 100 (active). Regarding `O=C(NCCc1ccc(Cl)cc1Cl)c1cc([N+](=O)[O-])c[nH]c1=O`, the normalized B-score (activity score, 25-100; higher = stronger inhibition) was 100 (active). With `CCOC(=O)c1cc2cc(-c3c(C(=O)OCC)oc4cc(O)cc(O)c4c3=O)ccc2o1`, the normalized B-score (activity score, 25-100; higher = stronger inhibition) is 100 (active). Consider `Cc1cccc(C)c1NC(=O)c1ccc(CN2CCc3ccccc3C2)cc1`, for which the normalized B-score (activity score, 25-100; higher = stronger inhibition) result was “inactive”. For the compound `COc1ccnc(Oc2ccccc2)c1-c1ncn[nH]1`, the normalized B-score (activity score, 25-100; higher = stronger inhibition) entry is “inactive”. On to `CC1CN(C(=S)Nc2cccc(F)c2)CC(C)O1` (stereo unspecified), for which the normalized B-score (activity score, 25-100; higher = stronger inhibition) result was “inactive”. As to `O=C(O)c1ccc(-n2nc(-c3ccccc3)c3ccccc3c2=O)cc1`, the normalized B-score (activity score, 25-100; higher = stronger inhibition) entry was “inactive”. Take `CC(C)OCCCNc1ncnc2c1[nH]c1ccc(F)cc12`: the normalized B-score (activity score, 25-100; higher = stronger inhibition) was 100 (active). In the case of `Cc1ccc(S(=O)(=O)N[C@@H](Cc2ccccc2)C(=O)N2CCC(C(=O)N[C@H](C(=O)O)C(C)O)CC2)cc1` (stereo partly specified), the normalized B-score (activity score, 25-100; higher = stronger inhibition) result was “inactive”. Consider `CCCC(C)n1[nH]c(=O)c2c(C)cc(C)nc21` (stereo unspecified), for which the normalized B-score (activity score, 25-100; higher = stronger inhibition) entry was “inactive”. With `COc1ccc(Nc2nc(N)nc(CSC(=S)N3CCC(C)CC3)n2)cc1`, the normalized B-score (activity score, 25-100; higher = stronger inhibition) result is “inactive”. With `Cc1[nH]n(-c2cccc(Cl)c2)c(=O)c1/C=N/n1c(C)nc2ccccc2c1=O`, the normalized B-score (activity score, 25-100; higher = stronger inhibition) entry was “inactive”. Turning to `COc1ccccc1C1C2=C(COC2=O)Nc2cc3c(cc21)OCO3` (stereo unspecified), the normalized B-score (activity score, 25-100; higher = stronger inhibition) entry was “inactive”. Consider `CC(=O)Nc1ccc(Sc2ccccc2C(=O)N2CCCC2)cn1`, for which the normalized B-score (activity score, 25-100; higher = stronger inhibition) result was “inactive”.

Take `Cc1n[nH]c(=O)n1-c1ccc(Oc2ccccc2)cc1`: the normalized B-score (activity score, 25-100; higher = stronger inhibition) entry was “inactive”.

`Cn1nnnc1SCC(=O)Nc1nc2ccccc2s1`: the normalized B-score (activity score, 25-100; higher = stronger inhibition) entry was “inactive”. For `CC(NC(=O)CN1CCN(Cc2ccc(Cl)cc2)C1=O)c1ccc2c(c1)OCCO2` (stereo unspecified), the normalized B-score (activity score, 25-100; higher = stronger inhibition) entry is “inactive”.

For the compound `CC(C)COc1ccc(C(=O)OCC(=O)NCCC2=CCCCC2)cc1`, the normalized B-score (activity score, 25-100; higher = stronger inhibition) result was “inactive”. Regarding `Cc1oc2nc(SCC(=O)NCc3cccnc3)nc(N)c2c1C`, the normalized B-score (activity score, 25-100; higher = stronger inhibition) was 100 (active). For `CCNC(=O)c1ccc(OCC(=O)Nc2ccc(F)cc2)c(OC)c1`, the normalized B-score (activity score, 25-100; higher = stronger inhibition) result is “inactive”.

For the compound `CCCc1cc(=O)[nH]c(SCC(=O)c2c(N)n(CC(C)C)c(=O)n(C)c2=O)n1`, the normalized B-score (activity score, 25-100; higher = stronger inhibition) result is “inactive”. As to `CCCc1cc(-c2nc(-c3ccc(C)cc3)cs2)ccn1`, the normalized B-score (activity score, 25-100; higher = stronger inhibition) result was “inactive”. The figure for `CCCCCCCCn1c2c(c(=N)c3c1CCC3)CCCC2` is 100 (active); for `COc1ccc(Nc2ncnc3sc(-c4ccccc4)cc23)c(OC)c1` it is “inactive”. For `Nc1nnc(SCC(=O)OCc2ccc(Cl)c(Cl)c2)s1`, the normalized B-score (activity score, 25-100; higher = stronger inhibition) entry is “inactive”. With `Cc1ccc(S(=O)(=O)c2ccc(Oc3ccccc3)cc2)cc1`, the normalized B-score (activity score, 25-100; higher = stronger inhibition) is 100 (active). As to `N#CC1=C(SCc2ccc(C#N)cc2)N=C(N)C(c2nc(-c3ccccc3)cs2)C12CCCCC2` (stereo unspecified), the normalized B-score (activity score, 25-100; higher = stronger inhibition) result is “inactive”. Regarding `CCC(=O)Nc1nc2ccccc2n1Cc1ccccc1C`, the normalized B-score (activity score, 25-100; higher = stronger inhibition) entry is “inactive”. For `COc1ccc(/C=C2/SC(=O)N(CCCCCC(=O)Nc3ccccc3C(=O)O)C2=S)cc1`, the normalized B-score (activity score, 25-100; higher = stronger inhibition) is 100 (active). As for `CCCN1CC=C2C(C#N)=C(N)C(C#N)(C#N)C(c3cc(OC)ccc3OC)C2C1` (stereo unspecified), the normalized B-score (activity score, 25-100; higher = stronger inhibition) entry was “inactive”. On to `CCCCN1C(N)=NC[C@@H]1Cc1ccccc1`, for which the normalized B-score (activity score, 25-100; higher = stronger inhibition) entry is “inactive”.

As to `CN(C)c1ccc(/C=C2\NC(=S)N(Cc3ccccc3)C2=O)cc1`, the normalized B-score (activity score, 25-100; higher = stronger inhibition) result was “inactive”. With `CCOC(=O)C1CCN(C(=O)C2CCCN(S(=O)(=O)c3ccc(OC)c(Cl)c3)C2)CC1` (stereo unspecified), the normalized B-score (activity score, 25-100; higher = stronger inhibition) result is “inactive”.

For `O=C(Nc1nc2c(F)cc(F)cc2s1)C1COc2ccccc2O1` (stereo unspecified), the normalized B-score (activity score, 25-100; higher = stronger inhibition) entry was “inactive”. Take `OCC[C@H]1C[C@@H](O)[C@H](O)[C@@]2(OCCc3ccccc32)O1`: the normalized B-score (activity score, 25-100; higher = stronger inhibition) result is “inactive”.

For `CC(=O)c1cccc(NC(=O)N2CCCC2C(=O)NCCc2ccccc2)c1` (stereo unspecified), the normalized B-score (activity score, 25-100; higher = stronger inhibition) result is “inactive”.

`CC(=O)NC1C(Oc2ccc(C=O)cc2)OC(COC(C)=O)C(OC(C)=O)C1OC(C)=O` (stereo unspecified): the normalized B-score (activity score, 25-100; higher = stronger inhibition) result was “inactive”.

Consider `CS(=O)(=O)N1CCN=C1SCc1ccc(F)cc1`, for which the normalized B-score (activity score, 25-100; higher = stronger inhibition) entry was “inactive”.

`Cc1ccc(OCCCC(=O)Nc2ccc(S(=O)(=O)Nc3cc(C)nc(C)n3)cc2)cc1`: the normalized B-score (activity score, 25-100; higher = stronger inhibition) entry was “inactive”.

On to `O=[N+]([O-])C(=c1ccc2c(c1)N1C3=C(CCCC3)CC3CCCCC31N=2)[N+](=O)[O-]` (stereo unspecified), for which the normalized B-score (activity score, 25-100; higher = stronger inhibition) entry is “inactive”. With `CCOC(=O)C1Nc2ccc(C(F)(F)F)cc2C2C=CCC12` (stereo unspecified), the normalized B-score (activity score, 25-100; higher = stronger inhibition) result was “inactive”. For the compound `O=C(COC(=O)CNS(=O)(=O)c1ccccc1)NC12CC3CC(CC(C3)C1)C2`, the normalized B-score (activity score, 25-100; higher = stronger inhibition) result is “inactive”. The same measure for `O=C(NNC(=S)NCc1ccco1)C(c1ccccc1)c1ccccc1`: “inactive”.

Regarding `COc1ccc(C(=O)OCC(=O)Nc2ccc3[nH]c(=O)[nH]c3c2)c(OC)c1OC`, the normalized B-score (activity score, 25-100; higher = stronger inhibition) entry was “inactive”. Consider `N#CC1=C(SCc2ccccc2)NC(=O)C(C#N)C12CCCC2` (stereo unspecified), for which the normalized B-score (activity score, 25-100; higher = stronger inhibition) was 25 (active).

With `O=C(NCc1ccncc1)NC12CC3CC(CC(C3)C1)C2`, the normalized B-score (activity score, 25-100; higher = stronger inhibition) entry is “inactive”. `Cc1[nH]n(-c2ccccc2)c(=O)c1/C=N/NC(=O)c1ccoc1C`: the normalized B-score (activity score, 25-100; higher = stronger inhibition) result was “inactive”. With `CN(C)c1cc[n+](Cc2ccccc2)cc1`, the normalized B-score (activity score, 25-100; higher = stronger inhibition) is 25 (active). As for `CC(C)/C=N/NC(=O)c1cc(Br)ccc1O`, the normalized B-score (activity score, 25-100; higher = stronger inhibition) result was “inactive”. As to `COc1ccc(S(=O)(=O)NCCCCOc2ccc(Cl)cc2)cc1`, the normalized B-score (activity score, 25-100; higher = stronger inhibition) is 25 (active). The entry for `COc1ccc2oc(C(=O)NCC(Cc3ccccc3)N(C)C)c(C)c2c1` (stereo unspecified) is “inactive”; for `COC(=O)[C@@H]1C[C@@]2(O)[C@H](O)[C@H](O)[C@H](O)C[C@H]2N1Cc1ccc(C(C)(C)C)cc1` it is “inactive”; for `Cc1cccc(NC(=O)CSc2nnc(CCCCCNC(=O)OC(C)(C)C)o2)c1C` it is “inactive”. Regarding `Cc1ccc(-c2csc(-c3c[nH]c4ccccc34)n2)cc1`, the normalized B-score (activity score, 25-100; higher = stronger inhibition) is 100 (active).
